Results as given in PubChem BioAssay.
The source made the active and inactive calls.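 Rule for the calls: active = Her2 level under about 52% in both replicate screens, with viability over 70% of control (limit read from the data); inconclusive = Her2 under the limit in one screen only, or viability under 70%; inactive = Her2 level above the set limit.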

system: not listed separately; assay: Her2 expression decrease, cell viability multiplex – SKBR3 breast tumor cells, AlphaScreen, ATP viability, primary screen (AID 461); conditions: SKBR3 Her2 protein level, 18-24 h, measured here: SKBR3 viability, ATP luminescence, at 10 µM;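 for Her2 level: lower value means less Her2 protein in the cells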;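 for viability: percent of carrier control wells set as 100% viability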

Compound	viability
O=C(O)c1ccc(-c2ccc(O)c(F)c2)cc1	94%
Cn1c(=O)cc(NCCc2ccccc2)[nH]c1=O	97%
Cc1noc(/C=C/N(C)C)c1S(=O)(=O)N1CCCC(C(=O)NCCC2=CCCCC2)C1 (stereo unspecified)	94.5%
CCN(CC)c1ccc(NC(=O)CN2C(=O)CC(C)(C)S(=O)(=O)c3ccccc32)c(C)c1	102%
COc1ccc(C(=O)NCc2nc3ccccc3[nH]2)cc1OC	110%
CSc1ccccc1NC(=O)c1cnc2n(c1=O)CCS2	97.5%
Cc1ccc(C(c2sc3ncnn3c2O)N2CC(C)CC(C)C2)cc1 (stereo unspecified)	118%
CC1CCN(c2oc(-c3ccccc3F)nc2C#N)CC1	82%
COc1nc(Oc2ccc(=O)n(C)n2)nc(N(C)C)n1	81%
Cc1nc2c(-c3ccc(F)cc3)c(C)nn2c(C)c1CCC(=O)NC(C)CCc1ccco1 (stereo unspecified)	102%
COc1ccc(Cl)cc1S(=O)(=O)N1CCN(c2ccc(F)cc2)CC1	80%
CC1CCc2nn(CC(=O)Nc3ccc(F)cc3F)cc2C1 (stereo unspecified)	108%
COc1ccc(NC(=O)C2Cc3ccccc3C(=O)O2)cc1 (stereo unspecified)	90%
Cc1cc(N=Cc2cc(Br)ccc2O)no1	108%
COc1ccc(-c2nc(CS(=O)CC(=O)NCc3ccccn3)c(C)o2)cc1 (stereo unspecified)	103%
CCOc1cc(C2CC(=O)N3CN(C4CCCCC4)CSC3=C2C#N)ccc1O (stereo unspecified)	85%
CCc1ccccc1N1CC23C=CC(O2)C(C(=O)O)C3C1=O (stereo unspecified)	102%
CCN(CC)C1CCCCC1NS(=O)(=O)c1ccc(Cl)cc1 (stereo unspecified)	104%
Cc1cc(=O)oc2c1c(C)nn2-c1ccc(C(=O)OC(C)C)cc1	83.5%
O=C(CS(=O)(=O)Cc1ccccc1)Nc1nc2ccccc2s1	104%
CSc1nc2c(c(=O)n1C)SC(C)C2 (stereo unspecified)	97%

target: Receptor tyrosine-protein kinase erbB-2 (Homo sapiens) (UniProt P04626); assay: as above; conditions: 18-24 h, at 10 µM, stronger effect = lower value
Sequence (P04626 whole entry, looked up): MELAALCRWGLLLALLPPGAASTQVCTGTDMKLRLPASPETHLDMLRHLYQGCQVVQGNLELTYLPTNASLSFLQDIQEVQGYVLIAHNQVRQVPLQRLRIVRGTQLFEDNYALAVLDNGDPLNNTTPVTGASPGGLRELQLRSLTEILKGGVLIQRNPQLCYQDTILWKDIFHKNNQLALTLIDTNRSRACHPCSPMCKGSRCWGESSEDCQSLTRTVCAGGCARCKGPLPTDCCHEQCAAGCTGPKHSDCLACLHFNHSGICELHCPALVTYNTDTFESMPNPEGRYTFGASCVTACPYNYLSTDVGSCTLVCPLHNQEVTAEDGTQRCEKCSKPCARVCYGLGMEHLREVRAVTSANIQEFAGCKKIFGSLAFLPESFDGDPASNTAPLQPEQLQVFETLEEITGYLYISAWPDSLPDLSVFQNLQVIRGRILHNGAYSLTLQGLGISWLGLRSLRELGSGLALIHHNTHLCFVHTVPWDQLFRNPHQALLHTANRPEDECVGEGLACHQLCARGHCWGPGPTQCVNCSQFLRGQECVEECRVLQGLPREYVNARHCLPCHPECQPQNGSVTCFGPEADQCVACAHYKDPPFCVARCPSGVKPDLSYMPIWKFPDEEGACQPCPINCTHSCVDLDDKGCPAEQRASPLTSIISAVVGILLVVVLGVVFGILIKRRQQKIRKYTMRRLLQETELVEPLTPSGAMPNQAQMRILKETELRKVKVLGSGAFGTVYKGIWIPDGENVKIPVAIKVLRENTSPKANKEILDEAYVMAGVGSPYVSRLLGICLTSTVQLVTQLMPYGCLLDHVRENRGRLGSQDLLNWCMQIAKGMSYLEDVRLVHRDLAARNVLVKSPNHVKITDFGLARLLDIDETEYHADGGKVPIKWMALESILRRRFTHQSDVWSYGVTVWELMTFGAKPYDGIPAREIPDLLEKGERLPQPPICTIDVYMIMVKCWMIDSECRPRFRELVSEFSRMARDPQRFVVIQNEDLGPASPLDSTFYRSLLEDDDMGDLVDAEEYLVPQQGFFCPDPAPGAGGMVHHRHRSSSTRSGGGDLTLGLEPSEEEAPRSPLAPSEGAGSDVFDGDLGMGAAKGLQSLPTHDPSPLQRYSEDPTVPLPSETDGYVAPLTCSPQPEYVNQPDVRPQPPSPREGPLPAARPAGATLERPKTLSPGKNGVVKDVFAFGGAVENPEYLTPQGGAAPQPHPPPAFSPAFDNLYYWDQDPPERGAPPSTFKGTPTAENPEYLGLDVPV

Compound	Her2 level
CCCCSc1nc2c(cnn2-c2ccc(F)cc2)c(=O)[nH]1	92% (inactive)
C=C(Cl)COc1ccc2c(C)cc(=O)oc2c1	92.5% (inactive)
COc1ccc(NC(=O)CSc2nnc(Cc3cccn3C)n2-c2ccc(F)cc2)cc1OC	92.5% (inactive)
CCCCSc1nc(CCC)cc(=O)[nH]1	118% (inactive)
Cc1noc(/C=C/N(C)C)c1S(=O)(=O)N1CCc2ccccc21	106% (inactive)
COc1cccc(/C=N/n2cnnc2)c1OCc1ccccc1	104% (inactive)
COC(=O)Cn1c(CN2CCOCC2)nc2c1c(=O)n(C)c(=O)n2C	86.5% (inactive)
COc1ccc(N(CC(=O)Nc2cc(C)ccc2C)S(=O)(=O)c2c(C)nn(C)c2C)cc1	114% (inactive)
CCOC(=O)N1CCN(C(=O)c2c(-c3ccccc3)noc2C)CC1	104% (inactive)
O=C(CSc1ncnc2nc[nH]c12)c1ccc(Cl)cc1	98% (inactive)
Brc1ccccc1-c1nc(-c2ccccc2)no1	84.5% (inactive)
Cc1nc2ccc(S(=O)(=O)NC(C(=O)NCc3cccs3)C(C)C)cc2s1 (stereo unspecified)	116% (inactive)
COc1ccc(-n2c(Cc3cccn3C)nnc2SCC(=O)Nc2ccccc2)cc1	104% (inactive)
O=c1oc2c3c4c(cc2s1)CCCN4CCC3	86% (inactive)
COc1cc2c(cc1OC)C(C)N(C(=O)Cn1ncc3c1-c1ccccc1OC3)CC2 (stereo unspecified)	104% (inactive)
O=C(CSc1ccc2nnc(-c3ccccc3)n2n1)N1CCN(c2ccccc2)CC1	114% (inactive)
CCOC(=O)C1CCCN(C(=O)c2ccc(CS(=O)(=O)c3ccc(Br)cc3)o2)C1 (stereo unspecified)	102% (inactive)
Cc1c(C(=O)NC2CC2)oc2ccc(S(=O)(=O)N3CCCCCC3)cc12	106% (inactive)
CC1=C(C(=O)Nc2ccccc2)C(c2ccccn2)n2nc(CCCO)nc2N1 (stereo unspecified)	105% (inactive)
O=C(O)c1ccc(-c2ccc(O)c(F)c2)cc1	167% (inactive)

Compound	Her2 level
Cn1c(=O)cc(NCCc2ccccc2)[nH]c1=O	93.5% (inactive)
Cc1noc(/C=C/N(C)C)c1S(=O)(=O)N1CCCC(C(=O)NCCC2=CCCCC2)C1 (stereo unspecified)	79% (inactive)
CCN(CC)c1ccc(NC(=O)CN2C(=O)CC(C)(C)S(=O)(=O)c3ccccc32)c(C)c1	111% (inactive)
COc1ccc(C(=O)NCc2nc3ccccc3[nH]2)cc1OC	115% (inactive)
CSc1ccccc1NC(=O)c1cnc2n(c1=O)CCS2	82.5% (inactive)
Cc1ccc(C(c2sc3ncnn3c2O)N2CC(C)CC(C)C2)cc1 (stereo unspecified)	102% (inactive)
CC1CCN(c2oc(-c3ccccc3F)nc2C#N)CC1	95% (inactive)
COc1nc(Oc2ccc(=O)n(C)n2)nc(N(C)C)n1	107% (inactive)
Cc1nc2c(-c3ccc(F)cc3)c(C)nn2c(C)c1CCC(=O)NC(C)CCc1ccco1 (stereo unspecified)	59% (inactive)
COc1ccc(Cl)cc1S(=O)(=O)N1CCN(c2ccc(F)cc2)CC1	82% (inactive)
CC1CCc2nn(CC(=O)Nc3ccc(F)cc3F)cc2C1 (stereo unspecified)	97.5% (inactive)
COc1ccc(NC(=O)C2Cc3ccccc3C(=O)O2)cc1 (stereo unspecified)	92.5% (inactive)
Cc1cc(N=Cc2cc(Br)ccc2O)no1	118% (inactive)
COc1ccc(-c2nc(CS(=O)CC(=O)NCc3ccccn3)c(C)o2)cc1 (stereo unspecified)	92.5% (inactive)
CCOc1cc(C2CC(=O)N3CN(C4CCCCC4)CSC3=C2C#N)ccc1O (stereo unspecified)	108% (inactive)
CCc1ccccc1N1CC23C=CC(O2)C(C(=O)O)C3C1=O (stereo unspecified)	93.5% (inactive)
CCN(CC)C1CCCCC1NS(=O)(=O)c1ccc(Cl)cc1 (stereo unspecified)	116% (inactive)
Cc1cc(=O)oc2c1c(C)nn2-c1ccc(C(=O)OC(C)C)cc1	83.5% (inactive)
O=C(CS(=O)(=O)Cc1ccccc1)Nc1nc2ccccc2s1	85% (inactive)
CSc1nc2c(c(=O)n1C)SC(C)C2 (stereo unspecified)	92.5% (inactive)
